According to the supplement of paper PMC8728848:
The full list was thinned out, with the strongest signals kept by preference.

Assays:
Test in all cases: glycan array binding signal (z-score within array); higher = stronger binding
Conditions in all cases: glycan notation: IUPAC condensed, linker removed
[1] = target: Fuc(a1-2)Gal(b1-3)GalNAc(a1-3)[Fuc(a1-2)]Gal(b1-4)Glc
How it was run: (§1)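 Glycan array binding is given as a within-array Z-score, which can be read as non-binding when negative. The arrays, 3228 of them, came from the Consortium for Functional Glycomics database and were retained only where the protein sequence was available. Z-scores were averaged across arrays of the same protein sequence at different concentrations or buffers and across linkers.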

[2] = target: Fuc(a1-2)Gal(b1-3)GalNAc(b1-4)[Neu5Ac(a2-3)]Gal(b1-4)Glc
How it was run: as §1

[3] = target: Fuc(a1-2)Gal(b1-3)GlcNAc(b1-3)[Neu5Ac(a2-6)Gal(b1-4)GlcNAc(b1-6)]Gal(b1-4)Glc
How it was run: as §1

[4] = target: Fuc(a1-2)Gal(b1-4)GlcNAc
How it was run: as §1

[5] = target: Fuc(a1-2)[Gal(a1-3)]Gal(b1-3)GlcNAc(b1-6)GalNAc
How it was run: as §1

[6] = target: Fuc(a1-2)[Gal(a1-4)]Gal(b1-4)GlcNAc
How it was run: as §1

[7] = target: Fuc(a1-2)[GalNAc(a1-3)]Gal(b1-3)GlcNAc(b1-6)GalNAc
How it was run: as §1

[8] = target: Fuc(a1-2)[GalNAc(a1-3)]Gal(b1-4)GlcNAc
How it was run: as §1

[9] = target: Fuc(a1-2)[GalNAc(a1-3)]Gal(b1-4)GlcNAc(b1-3)Gal(b1-4)GlcNAc
How it was run: as §1

[10] = target: Fuc(a1-2)[GalNAc(a1-3)]Gal(b1-4)GlcNAc(b1-6)GalNAc
How it was run: as §1

[11] = target: Gal(a1-3)Gal(b1-3)GlcNAc
How it was run: as §1

[12] = target: Gal(a1-3)Gal(b1-3)[Fuc(a1-4)]GlcNAc(b1-2)Man(a1-3)[Gal(a1-3)Gal(b1-3)[Fuc(a1-4)]GlcNAc(b1-2)Man(a1-6)]Man(b1-4)GlcNAc(b1-4)GlcNAc
How it was run: as §1

[13] = target: Gal(a1-3)Gal(b1-4)[Fuc(a1-3)]GlcNAc(b1-2)Man(a1-3)[Gal(a1-3)Gal(b1-4)[Fuc(a1-3)]GlcNAc(b1-2)Man(a1-6)]Man(b1-4)GlcNAc(b1-4)GlcNAc
How it was run: as §1

[14] = target: Gal(a1-4)Gal(b1-4)GlcNAc(b1-2)Man(a1-3)[Gal(a1-4)Gal(b1-4)GlcNAc(b1-2)Man(a1-6)]Man(b1-4)GlcNAc(b1-4)GlcNAc
How it was run: as §1

[15] = target: Gal(b1-3)GlcNAc(a1-6)Gal(b1-4)GlcNAc
How it was run: as §1

[16] = target: Gal(b1-3)GlcNAc(b1-2)Man(a1-3)[Gal(b1-3)GlcNAc(b1-2)Man(a1-6)]Man(b1-4)GlcNAc(b1-4)[Fuc(a1-6)]GlcNAc
How it was run: as §1

[17] = target: Gal(b1-3)GlcNAc(b1-3)Gal(b1-4)[Fuc(a1-3)]GlcNAc
How it was run: as §1

[18] = target: Gal(b1-3)[Fuc(a1-4)]GlcNAc(b1-2)Man
How it was run: as §1

[19] = target: Gal(b1-4)GlcNAc(b1-2)Man(a1-3)Man(b1-4)GlcNAc(b1-4)GlcNAc
How it was run: as §1

[20] = target: Gal(b1-4)GlcNAc(b1-2)[Gal(b1-4)GlcNAc(b1-4)]Man(a1-3)[GlcNAc(b1-4)][Gal(b1-4)GlcNAc(b1-2)Man(a1-6)]Man(b1-4)GlcNAc(b1-4)GlcNAc
How it was run: as §1

[21] = target: Gal(b1-4)GlcNAc(b1-3)Gal(b1-3)GalNAc
How it was run: as §1

[22] = target: Gal(b1-4)GlcNAc(b1-3)Gal(b1-4)GlcNAc(b1-2)Man(a1-3)[Gal(b1-4)GlcNAc(b1-3)Gal(b1-4)GlcNAc(b1-2)Man(a1-6)]Man(b1-4)GlcNAc(b1-4)[Fuc(a1-6)]GlcNAc
How it was run: as §1

[23] = target: Gal(b1-4)GlcNAc(b1-3)Gal(b1-4)GlcNAc(b1-2)[Gal(b1-4)GlcNAc(b1-3)Gal(b1-4)GlcNAc(b1-6)]Man(a1-6)[Gal(b1-4)GlcNAc(b1-3)Gal(b1-4)GlcNAc(b1-2)Man(a1-3)]Man(b1-4)GlcNAc(b1-4)GlcNAc
How it was run: as §1

[24] = target: Gal(b1-4)GlcNAc(b1-3)Gal(b1-4)GlcNAc(b1-3)Gal(b1-4)GlcNAc(b1-2)[Gal(b1-4)GlcNAc(b1-3)Gal(b1-4)GlcNAc(b1-3)Gal(b1-4)GlcNAc(b1-6)]Man(a1-6)[Gal(b1-4)GlcNAc(b1-3)Gal(b1-4)GlcNAc(b1-3)Gal(b1-4)GlcNAc(b1-2)Man(a1-3)]Man(b1-4)GlcNAc(b1-4)[Fuc(a1-6)]GlcNAc
How it was run: as §1

[25] = target: Gal(b1-4)GlcNAc(b1-3)Gal(b1-4)GlcNAc(b1-3)Gal(b1-4)GlcNAc(b1-3)Gal(b1-4)GlcNAc(b1-2)[Gal(b1-4)GlcNAc(b1-3)Gal(b1-4)GlcNAc(b1-3)Gal(b1-4)GlcNAc(b1-3)Gal(b1-4)GlcNAc(b1-6)]Man(a1-6)[Gal(b1-4)GlcNAc(b1-3)Gal(b1-4)GlcNAc(b1-3)Gal(b1-4)GlcNAc(b1-3)Gal(b1-4)GlcNAc(b1-2)Man(a1-3)]Man(b1-4)GlcNAc(b1-4)[Fuc(a1-6)]GlcNAc
How it was run: as §1

[26] = target: Gal(b1-4)GlcNAc(b1-3)Gal(b1-4)GlcNAc(b1-3)Gal(b1-4)GlcNAc(b1-3)Gal(b1-4)GlcNAc(b1-3)Gal(b1-4)GlcNAc(b1-2)Man(a1-3)[Gal(b1-4)GlcNAc(b1-3)Gal(b1-4)GlcNAc(b1-3)Gal(b1-4)GlcNAc(b1-3)Gal(b1-4)GlcNAc(b1-3)Gal(b1-4)GlcNAc(b1-2)Man(a1-6)]Man(b1-4)GlcNAc(b1-4)GlcNAc
How it was run: as §1

[27] = target: Gal(b1-4)GlcNAc(b1-3)Gal(b1-4)GlcNAc(b1-3)GalNAc
How it was run: as §1

B1: Arath Fbox (Arabidopsis thaliana), NP_178341.1 (protein)
chain: EFTWGRKRRVKSESSPFDSFPEDCISYIISFTNPRDACVAATVSKTFESTVKSDIIWEKFLPADYESLIPPSRVFSSKKELYFSLCNDPVLFDDDKKSVWLEKASGKRCLMLSAMNLSIIWGDNPQYWQWIPIPESRFEKVAKLRDVCWFEIRGRTNTRVLSPRTRYSAYIVFKGVDKCYGFQNVAIEAAVGVVGQEPSRRLICFSEAIRRGRRNVVKPKQREDGWMEIELGEFFNDGGIMDNDEIEMSALETKQLNRKCGLIIQGIEIRPAKILAAAAASFLEQKLISEEDLNSAVDHHHHHH
- glycan array binding signal (z-score) [1]: -0.513
- glycan array binding signal (z-score) [2]: -0.123
- glycan array binding signal (z-score) [3]: -0.599
- glycan array binding signal (z-score) [4]: 0.005
- glycan array binding signal (z-score) [5]: 0.025
- glycan array binding signal (z-score) [6]: 0.262
- glycan array binding signal (z-score) [7]: -0.626
- glycan array binding signal (z-score) [8]: -0.433
- glycan array binding signal (z-score) [9]: -0.64
- glycan array binding signal (z-score) [10]: -0.711
- glycan array binding signal (z-score) [11]: 12
- glycan array binding signal (z-score) [12]: 3.32
- glycan array binding signal (z-score) [13]: 0.161
- glycan array binding signal (z-score) [14]: 0.198
- glycan array binding signal (z-score) [15]: 0.001
- glycan array binding signal (z-score) [16]: 3.36
- glycan array binding signal (z-score) [17]: -0.717
- glycan array binding signal (z-score) [18]: 2.33
- glycan array binding signal (z-score) [19]: -0.673
- glycan array binding signal (z-score) [20]: -0.348
- glycan array binding signal (z-score) [21]: -0.431
- glycan array binding signal (z-score) [22]: 3.33
- glycan array binding signal (z-score) [23]: 2.73
- glycan array binding signal (z-score) [24]: 2.13
- glycan array binding signal (z-score) [25]: 2.36
- glycan array binding signal (z-score) [26]: 2.6
- glycan array binding signal (z-score) [27]: 0.46
